Data taken from PubChem BioAssay (NCATS).
A number with no mark means an inactive call. Results filed as inconclusive are left out. A call without a number means that no potency is given here. The source made the active and inactive calls. Calls come from the whole dose curve; as a rule, active = well fitted curve in the direction sought with a large enough effect; inconclusive = small, poorly fitted or top-dose-only effect, or another doubt; inactive = no such curve, though single readings can be large or run the other way.

Key:
[1] = target: T1, Hexokinase-4 (Homo sapiens) + Glucokinase regulatory protein (Homo sapiens) (UniProt P35557+Q14397); assay: qHTS assay for inhibitors of recombinant human GCK-GKRP interaction: Diaphorase-coupled assay (AID 743205)
T1 sequence (P35557 whole entry, looked up): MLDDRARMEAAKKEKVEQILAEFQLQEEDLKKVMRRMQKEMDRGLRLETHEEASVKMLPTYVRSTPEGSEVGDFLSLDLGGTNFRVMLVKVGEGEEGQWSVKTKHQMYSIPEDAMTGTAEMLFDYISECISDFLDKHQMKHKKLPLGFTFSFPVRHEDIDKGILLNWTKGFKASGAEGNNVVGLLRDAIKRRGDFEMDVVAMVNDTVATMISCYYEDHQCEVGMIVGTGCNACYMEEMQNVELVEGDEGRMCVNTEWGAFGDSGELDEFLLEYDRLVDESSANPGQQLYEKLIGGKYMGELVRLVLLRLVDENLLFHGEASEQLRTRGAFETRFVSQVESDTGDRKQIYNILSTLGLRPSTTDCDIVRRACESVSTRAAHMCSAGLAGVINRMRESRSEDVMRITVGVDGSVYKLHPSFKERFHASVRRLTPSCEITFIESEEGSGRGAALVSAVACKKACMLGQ
T1 sequence (Q14397 whole entry, looked up): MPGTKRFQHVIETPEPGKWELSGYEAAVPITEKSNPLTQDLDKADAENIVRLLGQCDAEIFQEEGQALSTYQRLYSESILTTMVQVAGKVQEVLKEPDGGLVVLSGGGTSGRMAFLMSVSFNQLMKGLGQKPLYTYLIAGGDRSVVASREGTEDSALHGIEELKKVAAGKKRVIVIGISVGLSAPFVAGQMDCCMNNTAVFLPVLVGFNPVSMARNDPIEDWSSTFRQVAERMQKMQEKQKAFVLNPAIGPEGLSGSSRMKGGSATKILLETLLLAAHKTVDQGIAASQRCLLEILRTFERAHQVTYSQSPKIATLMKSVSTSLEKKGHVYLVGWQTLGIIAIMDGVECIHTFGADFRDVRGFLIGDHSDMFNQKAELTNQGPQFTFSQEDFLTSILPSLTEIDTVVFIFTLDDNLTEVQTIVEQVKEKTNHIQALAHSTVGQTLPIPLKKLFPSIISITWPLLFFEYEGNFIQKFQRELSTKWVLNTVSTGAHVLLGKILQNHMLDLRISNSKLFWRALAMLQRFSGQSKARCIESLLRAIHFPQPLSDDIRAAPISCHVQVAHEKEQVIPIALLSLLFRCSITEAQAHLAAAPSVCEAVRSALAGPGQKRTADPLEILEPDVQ
Method in brief: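 Compounds pre-incubated 20 min with substrate, then 10 nM GST-GCK with 10 nM FLAG-GKRP added. GCK activity coupled via G6PDH and diaphorase to resorufin (5 mM glucose, 0.4 mM ATP, 0.15 mM NADP+, pH 7.6), read kinetically over 30 minutes at Ex 525/Em 590 nm.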

[2] = target: T1, Hexokinase-4 (Homo sapiens) + Glucokinase regulatory protein (Homo sapiens); assay: qHTS assay for inhibitors of recombinant human GCK-GKRP interaction: HTRF assay (AID 743207)
Method in brief: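 HTRF binding of 5 nM GST-GCK and 5 nM FLAG-GKRP with 2 uM S6P in pH 7.1 Hepes buffer (MgCl2, KCl, DTT, Tween 20, BSA). Anti-FLAG XL665 and anti-GST donor added, 60 min at room temperature; 665/615 nm read, normalized to with- and without-GCK controls.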

[3] = qHTS Assay for Identifying Gametocytocidal Compounds (AID 743244); note: potency is the fitted concentration of half-maximal effect;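 for max response: actives lower the fluorescent signal which means gametocytes are killed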; conditions: P. falciparum 3D7 stage III-V gametocytes, alamarBlue, 72 h; max response: active compounds read low
Method in brief: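 Using 20,000 stage III–V 3D7 gametocytes per well, compounds were incubated 72 h under 37 °C/5% CO2. Viability was then assessed by 24 h alamarBlue reduction, measured fluorometrically at 525/598 nm.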

[4] = target: T1, Hexokinase-4 (Homo sapiens) + Glucokinase regulatory protein (Homo sapiens); assay: qHTS assay for inhibitors of recombinant human GCK-GKRP interaction: ADP-Glo assay (AID 743206)
Method in brief: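 GST-GCK and FLAG-GKRP (15 nM each in the dispensed mix, with 2 uM S6P) react with 0.4 mM ATP and 5 mM glucose (final) in Hepes pH 7.6 for 60 min at room temperature. ADP is measured by ADP-Glo luminescence.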

In the case of `CCN(CCCl)Cc1ccccc1Br`, the Potency [1] is reported as “inactive”, the outcome [2] is reported as “inactive” and the max response [3] is reported as -1.83%.
In the case of `O=[N+]([O-])c1cc(O)c(O)c([N+](=O)[O-])c1`, the Potency [1] is reported as “inactive”, the outcome [4] is reported as “inactive” and the outcome [2] is reported as “inactive”. It also gave a max response [3] of -6.67%.
In the case of `C[C@@H]1[C@@H]2Cc3ccc(O)cc3[C@@]1(C)CCN2CC1CC1`, the Potency [1] is reported as “inactive”, the outcome [2] is reported as “inactive” and the max response [3] is reported as 29.7%.
In the case of `COc1ccc2c(c1)/C(=C/c1cnc[nH]1)C(=O)N2`, the Potency [1] is reported as “inactive” and the outcome [2] is reported as “inactive”.
For `N[C@@H](CCl)C(=O)O`, the Potency [1] was “inactive”, the outcome [2] was “inactive” and the max response [3] was 3.64%.
For `CC(=O)NBr`, the Potency [1] was “inactive”, the outcome [4] was “inactive” and the outcome [2] was “inactive”. It also gave a max response [3] of 10.7%.
In the case of `CC(=O)OCC1=C(C(=O)O)N2C(=O)[C@@H](NC(=O)CCC[C@@H](N)C(=O)O)[C@H]2SC1`, the Potency [1] is reported as “inactive” and the outcome [2] is reported as “inactive”.
With `NC(Cc1cc(O)c(O)cc1O)C(=O)O` (stereo unspecified) the Potency [1] was “inactive”, the outcome [4] was “inactive” and the max response [3] was 2.05%.
In the case of `N[C@@H](Cn1oc(=O)[nH]c1=O)C(=O)O`, the Potency [1] is reported as “inactive”, the outcome [2] is reported as “inactive” and the max response [3] is reported as 11.5%.
With `CCCn1c(C)c(C(=O)c2ccc3ccccc3c2)c2ccccc21` the Potency [1] was “inactive”, the outcome [2] was “inactive” and the max response [3] was 6.14%.
In the case of `NNC(=O)c1ccc(O)cc1`, the Potency [1] is reported as “inactive”, the outcome [2] is reported as “inactive” and the max response [3] is reported as 7.91%.
With `CCCN(CCC)C1CCc2cccc(O)c2C1` (stereo unspecified) the Potency [1] was “inactive”, the outcome [2] was “inactive” and the max response [3] was 13.2%.
For `CCCC[N+]1(C)C2CC(OC(=O)[C@H](CO)c3ccccc3)CC1C1OC12` (stereo partly specified), the Potency [1] was “inactive” and the outcome [2] was “inactive”.
In the case of `CN1CCc2cccc(Cl)c2CC1`, the Potency [1] is reported as “inactive”, the outcome [2] is reported as “inactive” and the max response [3] is reported as 33.5%.
With `N=C(N)c1ccc(CS(=O)(=O)F)cc1` the Potency [1] was “inactive”, the outcome [2] was “inactive” and the max response [3] was 2.02%.
With `OC1CCCCC1N1CCC(c2ccccc2)CC1` (stereo unspecified) the Potency [1] was “inactive”, the outcome [2] was “inactive” and the max response [3] was 6.56%.
For `CCCN(CCC)[C@@H]1CCc2cccc(O)c2C1`, the Potency [1] was “inactive” and the outcome [2] was “inactive”.
For `CN1CC[C@@]2(C)c3cc(O)ccc3N(C)C12` (stereo partly specified), the Potency [1] was “inactive”, the outcome [4] was “inactive” and the outcome [2] was “inactive”. For the same molecule, the Potency [3] was 3160 nM (active).
In the case of `Cc1[nH]c2ccc(O)cc2c1CCN`, the Potency [1] is reported as “inactive” and the outcome [2] is reported as “inactive”.
With `C#CCN[C@H](C)Cc1ccccc1` the Potency [1] was “inactive”, the outcome [4] was “inactive” and the outcome [2] was “inactive”. The max response [3] was 19.2%.
In the case of `COc1cc(CC(C)N)c(OC)cc1I` (stereo unspecified), the Potency [1] is reported as “inactive”, the outcome [4] is reported as “inactive” and the outcome [2] is reported as “inactive”. It also gave a max response [3] of 3.52%.
For `c1ccc2c(c1)[I+]c1ccccc1-2`, the Potency [1] was “inactive”, the outcome [2] was “inactive” and the Potency [3] was 166 nM (active).
With `N#CCCN` the Potency [1] was “inactive”, the outcome [4] was “inactive” and the outcome [2] was “inactive”. The max response [3] was 15.8%.
With `COc1ccc2c(c1)c(CCN1CCOCC1)c(C)n2C(=O)c1cccc(Cl)c1Cl` the Potency [1] was “inactive”, the outcome [2] was “inactive” and the max response [3] was 23.8%.
With `CCCCCCCCCCCCCC(=O)O[C@@H]1[C@@H](C)[C@@]2(O)[C@@H](C=C(CO)C[C@@]3(O)C(=O)C(C)=C[C@@H]23)C2C(C)(C)[C@@]21OC(C)=O` (stereo partly specified) the Potency [1] was “inactive” and the outcome [2] was “inactive”.
In the case of `O=C1CC[C@@]2(O)C3Cc4ccc(O)c5c4C2(CCN3CC2CC2)[C@H]1O5` (stereo partly specified), the Potency [1] is reported as “inactive”, the outcome [2] is reported as “inactive” and the max response [3] is reported as 16.9%.
With `Oc1ccc2c3c1O[C@H]1c4oc5ccccc5c4C[C@@]4(O)C(C2)N(CC2CC2)CCC314` (stereo partly specified) the Potency [1] was “inactive” and the outcome [2] was “inactive”.
With `CC(C)CC(NP(=O)(O)O[C@@H]1O[C@@H](C)[C@H](O)[C@@H](O)[C@H]1O)C(=O)NC(Cc1c[nH]c2ccccc12)C(=O)O` (stereo partly specified) the outcome [2] was “inactive”.
